# From ChEMBL document CHEMBL4513146, “CO-ADD screening of Karazin Kharkiv National University (Ukraine) compounds”
# Entries with a potency or affinity are not part of this list.
# Columns and labels:
# Staphylococcus aureus = details: Concentration 32 ug.mL-1;; ASSAY_TEST Inhibition of Bacterial Growth; detection method Absorption (OD600); MEDIA CAMHB; plate type 384well; NBS; CORNING #3640; time 18 hr
# Escherichia coli = details: Concentration 32 ug.mL-1;; ASSAY_TEST Inhibition of Bacterial Growth; detection method Absorption (OD600); MEDIA CAMHB; plate type 384well; NBS; CORNING #3640; time 18 hr
SMILES,Inhibition (Staphylococcus aureus) [%],Inhibition (Escherichia coli) [%]
COc1cccc(NC(=O)Cn2nc3c4cc(-c5ccc(Cl)cc5)nn4ccn3c2=O)c1,4.83,3.44
Cc1cccc(Oc2nccn3c(=O)n(CC(=O)Nc4cccc(C(F)(F)F)c4)nc23)c1C,4.71,-4.64
COc1ccc(CCn2c(=O)c3sccc3n3c(=O)n(CC(=O)c4ccccc4)nc23)cc1OC,14.35,3.29
O=C(Cn1nc2c3cc(-c4ccccc4)nn3ccn2c1=O)N1CCN(c2ccccc2F)CC1,4.61,-0.58
O=C(Cn1nc2ccc(SCc3ccc(Cl)cc3)nn2c1=O)NCc1ccccc1,7.82,-9.37
COc1ccc(C(=O)CSc2nnc3c(=O)n(-c4ccc(F)c(F)c4)ccn23)cc1OC,3.91,-0.1
Cc1cc(C)c(NC(=O)Cn2nc3c(SC4CCCCC4)nccn3c2=O)c(C)c1,12.7,-1.77
CSc1cccc(NC(=O)Cn2nc3c(N4CCCC4)nccn3c2=O)c1,-20.72,-10.95
CCc1ccc(NC(=O)Cn2nc3c(=O)n(-c4ccc(Br)cc4)ccn3c2=O)cc1,-5.7,-7.12
Cc1cc2nn(CC(=O)N3CCCC3)c(=O)n2c(Nc2ccc(C)c(F)c2)n1,5.2,-7.93
COc1ccccc1NC(=O)Cn1nc2c(Sc3ccccc3)nccn2c1=O,-14.27,-3.78
CC(C)CCNC(=O)CSc1nnc2c(=O)n(Cc3ccc(F)cc3)ccn12,8.45,-0.48
O=C(Cn1nc2c3cc(-c4ccc(Cl)cc4)nn3ccn2c1=O)NC1CCCC1,-0.6,-3.32
CCOc1ccc(-n2ccn3c(SCC(=O)c4ccc(C)cc4C)nnc3c2=O)cc1,6.78,-6.14
CSc1ccc(CNC(=O)Cn2nc3c(N4CCN(c5ccccc5)CC4)nccn3c2=O)cc1,15.59,0.69
Cc1cccc(NC(=O)CSc2nnc3c(=O)n(-c4ccccc4)ccn23)c1,7.18,-6.81
Cc1ccccc1Cn1nc2c(=O)n(-c3cccc(Cl)c3C)ccn2c1=O,-10.1,-10.57
Cc1nc(-c2ccccc2)cc2nn(CC(=O)Nc3ccc4c(c3)OCO4)c(=O)n12,14.7,-4.44

SMILES,Inhibition (Staphylococcus aureus) [%],Inhibition (Escherichia coli) [%]
O=C(NCc1ccccc1)c1ccc2nn(CC(=O)N3CCN(c4ccccc4F)CC3)c(=O)n2c1,3.54,-3.36
COc1ccc(NC(=O)Cn2nc3c4c5c(sc4ncn3c2=O)CCCC5)cc1,2.3,-5.34
CC(C)CCn1c(=O)c2ccc(C(=O)NC3CCCCC3)cc2n2c(=S)[nH]nc12,-4.78,-9.84
Cc1nnc2c(S(=O)(=O)N(Cc3ccccc3)c3ccc(C(C)C)cc3)cccn12,6.07,-2.4
Cc1nnc2c(=S)[nH]c3ccccc3n12,19.6,10.5
Cc1c(Cl)cccc1-n1ccn2c(=O)n(Cc3ccc(Cl)cc3)nc2c1=O,9.17,-7.56
N#Cc1ccccc1NC(=O)Cn1nc2c(Oc3ccccc3)nccn2c1=O,8.21,1.56
O=S(=O)(c1ccc2nncn2c1)N(Cc1ccc(F)cc1)c1ccc(F)c(F)c1,-11.56,-13.53
Cc1nnc2ccc(S(=O)(=O)N(Cc3cccc(F)c3)c3cccc(F)c3)cn12,-4.62,-13.2
Cc1ccc(-c2nnc3c(=O)n(CC(=O)Nc4cc(C)cc(C)c4)c4ccccc4n23)cc1,10.86,0.18
O=C(CSc1nnc2c(=O)n(-c3ccc(F)cc3)ccn12)N1CCN(c2ccccc2F)CC1,14.78,-0.33
CCOc1ccc(N(Cc2ccccc2)S(=O)(=O)c2ccc3nncn3c2)cc1,-0.89,-1.41
Cc1nnc2c(=O)n(CC(=O)Nc3cccc(Br)c3)c3ccccc3n12,15.88,-0.63
COc1ccc(CN(c2ccc(F)c(F)c2)S(=O)(=O)c2ccc3nncn3c2)cc1,-0.97,-4.01
Cc1cc2nn(CC(=O)Nc3ccc(Cl)cc3)c(=O)n2c(Nc2ccc(F)c(C)c2)n1,4.83,-2.12
COC(=O)c1cccc(NC(=O)Cn2nc3c(Sc4ccc(C)cc4C)nccn3c2=O)c1,10.39,-5.72
CCCCOc1ccc(-c2cc3c4nnc(SCC(=O)Nc5cc(C)ccc5C)n4ccn3n2)cc1,-14.19,-10.44
